An excerpt weighted towards active compounds, which were near 10% of everything screened.
IMPase cell inh: IMPase inhibition in cells; P97697; CHO-M1 cells, IP1 accumulation, HTRF TR-FRET ratio; inhibition (IP1 accumulation), % at 46.1 µM; 120,000 tested, under 10 active; AID 901; active = well fitted curve in the direction sought with a large enough effect in the signal ratio, not every such curve was filed as active; inconclusive = small, poorly fitted or top-dose-only effect, or a change in a side signal; inactive = no such curve, though single readings can be large or run the other way; the % refers to the signal ratio;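 note: cells stimulated with carbachol in lithium chloride buffer; plate controls were DMSO basal wells for no effect and reference inhibitor wells for full effect; higher means more IMPase inhibition seen as more IP1 and lower FRET ratio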
Target sequence (P97697 whole entry, looked up): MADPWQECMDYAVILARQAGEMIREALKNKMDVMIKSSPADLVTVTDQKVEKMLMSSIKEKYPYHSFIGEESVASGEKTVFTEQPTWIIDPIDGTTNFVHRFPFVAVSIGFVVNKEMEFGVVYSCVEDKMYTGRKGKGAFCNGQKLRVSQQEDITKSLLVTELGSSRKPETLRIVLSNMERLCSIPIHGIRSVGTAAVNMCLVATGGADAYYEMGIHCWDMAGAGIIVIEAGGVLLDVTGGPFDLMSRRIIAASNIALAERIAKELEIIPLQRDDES
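CHO-M1 cells (CHO stably expressing M1 receptor), compound up to 46 uM final, stimulated with carbachol (50 uM as added) in buffer with 50mM LiCl, pH 7.4, 30 min at 37C. Cytosolic IP1 read by TR-FRET; AC50 from Hill fits.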
LMNA splice mod: LMNA splicing modulation; HeLa LMNA splicing GFP/RFP minigene ratio, 48 h; Potency, µM (titrated, usually from 46.1 µM), for inactives: top-dose ratio change, negative = inhibition, actives largely listed as inhibitors; 0.01% of 200,000 active; AID 1487; active = well fitted inhibition curve with a large enough effect in the signal ratio, with a control signal flat, not every such curve was filed as active; inconclusive = small, poorly fitted or top-dose-only effect, or effect the other way, or a change in a side signal; the % refers to the signal ratio; note: potency is the fitted concentration of half-maximal effect
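S3 HeLa stable clones carrying a lamin A-EGFP splicing minigene plus DsRed2 were seeded at 600 cells/well in Opti-MEM with 2% FBS, pin-dosed and incubated 48 h at 37°C. Acumen cytometry (488 nm) gave the GFP/RFP total-intensity ratio.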
Luc counter: Kinase-Glo luciferase inhibition (counter-screen) | Potency, µM (titrated, usually from 38.3 µM), without a hit: at the top dose activity change, negative = inhibition, most hits filed as inhibitors | Q27757 | 0.28% of 200,000 active | AID 1379 | Kinase-Glo luciferase, ATP luminescence, 8 min; active = well fitted inhibition curve with a large enough effect; inconclusive = small, poorly fitted or top-dose-only effect; note: potency is the fitted concentration of half-maximal effect; nearly all actives have a fitted effect of over 60% in size
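Luminescence was the read-out, taken after 8-minute incubation at ambient temperature. Luciferase turned over luciferin with 10 uM ATP in imidazole pH 7.2 buffer containing KCl, MgCl2, Tween 20 and BSA.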
ALDH1A1 block: ALDH1A1 (human) enzyme inhibition | 7.3% of 220,000 active | Purified ALDH1A1, NADH fluorescence, propionaldehyde substrate | Potency, µM (doses to about 75.3 µM), for inactives: top-dose activity, negative = inhibition, most hits filed as inhibitors | P00352;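 note: potency is the fitted concentration of half-maximal effect; plate controls were no enzyme wells and a reference inhibitor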
PNC assembly inh: inhibitors of perinucleolar compartment assembly. activity change (PNC), negative = inhibition, % at 10 µM. PC3M PTB-GFP, PNC prevalence imaging, 16 h; stronger effect = lower value. 3.1% of 140,000 active. AID 2417;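 active = readout at or below -70, meaning at least 70% loss of cells showing the perinucleolar compartment, a nuclear body marking cancer cells; inconclusive = readout between -30 and a set limit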;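 note: plate controls were DMSO wells for no effect and camptothecin positive control wells for full effect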
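Read-out is percentage of cells bearing a perinucleolar compartment, from automated 20x imaging of fixed, Hoechst-stained PC3M PTB-GFP cells. Cells were seeded 4 h, then exposed 16 h to compound (23 nl of library stock) in duplicate plates.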
HPGD block: HPGD (human) dehydrogenase inhibition | P15428 | purified HPGD, NADH fluorescence kinetic, PGE2 substrate | Potency, µM, for the others: top-dose activity change, negative = inhibition, actives largely listed as inhibitors | 4.3% of 150,000 active; note: potency is the fitted concentration of half-maximal effect
Target sequence (P15428 whole entry, looked up): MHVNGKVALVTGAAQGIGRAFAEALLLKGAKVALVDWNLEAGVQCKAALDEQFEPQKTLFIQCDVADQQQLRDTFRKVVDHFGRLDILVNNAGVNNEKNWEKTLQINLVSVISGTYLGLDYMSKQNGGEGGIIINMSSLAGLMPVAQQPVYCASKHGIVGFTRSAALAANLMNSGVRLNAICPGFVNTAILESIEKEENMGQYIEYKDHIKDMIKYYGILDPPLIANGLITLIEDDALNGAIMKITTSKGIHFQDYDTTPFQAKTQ
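NADH formation kinetics: reaction with 30 uM PGE2 and 1 mM NAD+ (final), 20 nM enzyme, Tris-HCl pH 8 with Tween 20, after 15 min compound preincubation at room temperature. Fluorescence change, last versus first of five reads.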
* = called active by the depositor; ? = inconclusive; . = not tested or not shown; [ ] = dose if it differs, or a comment. Unless noted, calls come from the whole dose curve; as a rule, active = well fitted inhibition curve with a large enough effect (not every such curve was filed as active); inconclusive = small, poorly fitted or top-dose-only effect, or another doubt; inactive = no such curve, though single readings can be large or run the other way. Unless noted, % is set by controls: 0 for no effect and ±100 for the full control effect.

SMILES | IMPase cell inh | LMNA splice mod | Luc counter | ALDH1A1 block | PNC assembly inh | HPGD block
COc1ccccc1CNC(=O)C1CC(=O)N(C2CCCC2)C1 (centres undefined) | 0 | -6% | 3% | 1% | -19 | -16%
COc1ccccc1NC(=O)CSCc1cc(=O)c2cccc(Cl)c2[nH]1 | . | -3%[46 µM] | . | . | . | .
COC(=O)C/C=C/[C@@H](C)[C@H](NC(=O)OCC(Cl)(Cl)Cl)c1ccc2ccccc2c1 | . | . | 0% | -7% | . | -5%
Cc1ccc(C(=O)Oc2oc(-c3ccco3)nc2C=Nc2ccc(Cl)cc2)cc1 | -1 | -9% | -3% | ? | 19 | 6.3µM*
CNC(=O)c1sc(-c2ccccc2)nc1C | -5 | -6% | -11% | ? | -83* | ?
COC(=O)c1cc(=O)nc2scc(C)n12 | . | 4% | 3% | 22µM* | 26 | -7%
Oc1ccc(Cl)cc1-c1cc(-c2ccccc2)n[nH]1 | ? | ? | 3% | 4% | -12 | 16µM*
COc1ccc(Cl)cc1NC(=S)N(CCCN1CCOCC1)Cc1cn(C)c2ccccc12 | . | 5% | -1% | -14% | ? | 28µM*
CCCCN1C(=O)/C(=c2\sc3nc(=O)c(-c4ccccc4)nn3c2=O)c2ccccc21 | 4 | 4% | -4% | 4.5µM* | 20 | 25µM*
CC[C@H]1C(c2cccc(Cl)c2)=NN(c2ccccc2)[C@@H]1CO | . | . | -2%[39.9 µM] | ? | . | ?
Cc1cccc(C)c1NC(=O)C(c1ccccc1)N1CCOCC1 (centres undefined) | 10 | -13% | -1% | 8% | ? | -6%
O=C(O)c1ccc(-n2nnnc2SCc2ccccc2)cc1 | -8 | 3% | 2% | 2% | ? | 20µM*
CCn1c(C(=O)NCCCc2ccccc2)cc2sccc21 | . | ? | 6% | -8% | -17 | -17%
O=C1c2ccccc2S(=O)(=O)N1Cc1nnc(-c2ccccc2Br)o1 | 0 | -5% | 0% | ? | -28 | -17%
Cc1cccc(NC(=O)CC2SC(=O)N(c3ccccc3)C2=O)c1 (centres undefined) | 1 | 2% | -1% | 10µM* | 11 | -15%
Cc1c(C(c2ccc(N(C)C)cc2)c2c(C)n(C)n(-c3ccccc3)c2=O)c(=O)n(-c2ccccc2)n1C | . | . | -9% | 18µM* | . | .
Nc1ncc(S(=O)(=O)NCc2ccccc2)cn1 | . | 8%[46 µM] | . | . | . | .
O=S(=O)(NCc1nc2cccnc2n1Cc1ccccc1Cl)c1ccc2c(c1)CCCC2 | . | -12%[46 µM] | . | . | . | .
CN(C)c1ccc(C(=S)Nc2ccccc2)cc1 | . | -15% | -3% | ? | 35 | -24%
C#CCn1c(=NC(=O)c2ccc(S(=O)(=O)N3CCc4ccccc4C3)cc2)sc2cc(S(N)(=O)=O)ccc21 | . | ? | 3% | ? | -134* | ?
CCCOc1ccc(C2c3c(oc4ccccc4c3=O)C(=O)N2c2nnc(C(C)C)s2)cc1 (centres undefined) | -1 | . | . | . | . | .
Cc1ccc(CN(C)C(=O)c2ccccc2Oc2ccccc2)o1 | 2 | 12% | 0% | 10µM* | ? | 22µM*
CN(CC(=O)N1CCCc2c1c(=O)oc1ccc(O)cc21)Cc1ccccc1 | 11 | -2% | 2% | 13µM* | ? | -15%
CCN(CC)c1ccc(NC(=O)c2cc(CN3CCCC3)on2)c(C)c1 | . | 8%[46 µM] | . | . | . | .
CC(C)CCn1c(Sc2nc3ccccc3o2)nc2c1c(=O)[nH]c(=O)n2C | . | ? | -3% | 11µM* | -16 | -5%
Cc1ccc(CNc2ncnc3onc(C)c23)cc1 | . | 0%[46 µM] | . | . | . | .
COc1ccc(CCN2C(=O)CC(C(N)=O)SC2=Nc2ccccc2)cc1OC (centres undefined) | -2 | 11% | 0% | 14µM* | ? | -9%
C/C(=N/NC(=O)c1ccncc1)c1ccccc1Cl | . | . | -5%[7.66 µM] | 8%[13.5 µM] | . | -5%
COC(=O)CCC(=O)Nc1ccc(NC(=O)CCC(=O)OC)cc1 | 1 | -3% | 0% | 2% | -7 | -15%
Cc1c(Cc2ccccc2)sc(NC(=O)C(C)(C)C)c1C(N)=O | . | . | 1% | 8.9µM* | . | .
